Laboratory results published in PubChem BioAssay (EPA / NIEHS).
Several values for one entry are separate records, joined by “and”; a condition that tells them apart may be missing. Equal values may be shown once. Results filed as inconclusive are left out. Some compounds were tested as several samples or in several runs, with calls that do not always agree. Activity calls are given as the source filed them. The calls were made as follows, unless noted: active = hit-call score of the fitted dose curve at least 0.9, where 1 is the maximum; inactive = score below 0.9.

How the values were obtained:
CD69, CD69 (gene 969) = test: BSK_SAg_CD69: BioMAP Diversity Plus: SAg Assay for CD69 Biomarker Activity (AID 2283089); details: primary human HUVEC with PBMC; actives raise or lower the signal;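 as to AC50: cell surface CD69 protein quantified by ELISA with fluorescence detection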
Outline: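 HUVEC co-cultured with PBMC were dosed with chemical, and CD69 was measured by ELISA with fluorescence read-out 24 h later. Bidirectional curve fitting used DMSO as negative control and activity baseline.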

[1] = read-out: Monocyte Chemoattractant Protein-1 (MCP1), CCL2 (gene 6347); test: BSK_SAg_MCP1: BioMAP Diversity Plus: SAg Assay for Monocyte Chemoattractant Protein-1 (MCP1) Biomarker Activity (AID 2283090); details: primary human HUVEC with PBMC; actives raise or lower the signal
Outline: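 MCP-1 levels in the endothelial–PBMC SAg co-culture were quantified by ELISA at 24 h post-dosing; both increases and decreases versus DMSO scored. Cytotoxicity monitored by SRB total protein in parallel cultures.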

[2] = read-out: E-selectin (Homo sapiens) (UniProt P16581); test: BSK_SAg_Eselectin: BioMAP Diversity Plus: SAg Assay for Eselectin Biomarker Activity (AID 2283091); details: primary human HUVEC with PBMC; actives raise or lower the signal
Outline: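 Cell-surface E-selectin is read by ELISA at 24 h in the SAg co-culture of HUVEC and PBMC. Curves are fitted in both directions relative to DMSO. Parallel SRB total-protein staining tracks overt toxicity.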

[3] = read-out: Monokine induced gamma interferon (MIG), CXCL9 (gene 4283); test: BSK_SAg_MIG: BioMAP Diversity Plus: SAg Assay for Monokine induced gamma interferon (MIG) Biomarker Activity (AID 2283092); details: primary human HUVEC with PBMC; actives raise or lower the signal
Outline: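 HUVEC plus human PBMC co-culture, chemicals dosed and MIG (CXCL9) quantified by ELISA at 24 h. Bidirectional curve fitting against DMSO as negative control and baseline, so both gain and loss of signal count as activity.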

[4] = BSK_SAg_PBMCCytotoxicity: PBMC Cytotoxicity Assessment in the BioMAP Diversity Plus: SAg Assay (AID 2283093); details: primary human HUVEC with PBMC;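 also: PBMC viability measured as Alamar Blue reduction fluorescence at 546/580 nm; fitted both ways against DMSO so a hit may be loss or gain of signal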;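 as to AC50: PBMC superantigen activated with SEB plus TSST-1 one hour after compound addition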
Outline: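 Human umbilical vein endothelial cells co-cultured with PBMC; PBMC (75,000/well) pre-treated with compound 1 h, then activated with SEB and TSST-1 (20 ng/mL final each) for 90 h. Alamar Blue added 6 h, fluorescence 546/580 nm; bidirectional fit versus DMSO.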

[5] = read-out: Interleukin-8 (IL8), CXCL8 (gene 3576); test: BSK_SAg_IL8: BioMAP Diversity Plus: SAg Assay for Interleukin-8 (IL8) Biomarker Activity (AID 2283094); details: primary human HUVEC with PBMC; actives raise or lower the signal
Outline: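 ELISA read-out of IL-8 in a primary human vascular co-culture (umbilical vein endothelium plus PBMC), taken 24 h after compound addition. Values derive from bidirectional fits against DMSO negative controls.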

[6] = BSK_SAg_Proliferation: Cell Proliferation Assessment in the BioMAP Diversity Plus: SAg Assay (AID 2283095); details: primary human HUVEC with PBMC;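 also: relative cell number as total protein by SRB absorbance in sub-confluent culture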
Outline: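 Cells (endothelium plus PBMC, human primary) were dosed with chemical, cultured 96 h, fixed in 10% TCA and stained with 0.1% SRB. Absorbance at 560 nm gave relative protein, fitted bidirectionally relative to DMSO.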

[7] = BSK_SAg_SRB: Viability Assessment in the BioMAP Diversity Plus: SAg Assay (AID 2283096); details: primary human HUVEC with PBMC;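 also: cells read one day after compound addition; hits may be either gain or loss of signal compared with DMSO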
Outline: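 Endothelial/PBMC primary human co-culture; compound 24 h; fix 10% TCA, stain 0.1% SRB, A560; protein content as cytotoxicity proxy; bidirectional curve fit, DMSO = baseline.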

[8] = biological target: human CYP2A6, CYP2A6 (gene 1548) (UniProt P11509); test: NVS_ADME_hCYP2A6: NovaScreen (NVS) CYP450-related Enzyme Activity (ADME) Assay for human CYP2A6 (AID 2283099; active = hit-call score of the fitted dose curve at least 0.9, where 1 is the maximum)
Outline: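 Compounds screened at 10 uM (duplicate) and, if active, titrated to a 20 uM top concentration against insect-cell-expressed CYP2A6. Loss of fluorescent product signal after 0.5 h, relative to acetonitrile baseline, indicates inhibition.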

[9] = biological target: human CYP2B6, CYP2B6 (gene 1555) (UniProt P20813); test: NVS_ADME_hCYP2B6: NovaScreen (NVS) CYP450-related Enzyme Activity (ADME) Assay for human CYP2B6 (AID 2283101; active = hit-call score of the fitted dose curve at least 0.9, where 1 is the maximum)
Outline: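 Recombinant human CYP2B6 with fluorogenic substrate, read by fluorescence intensity 1 h after dosing. Primary screen in duplicate at 10 uM, actives followed in concentration series; signal loss relative to acetonitrile control.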

[10] = biological target: Cytochrome P450 2C19 (Homo sapiens) (UniProt P33261); test: NVS_ADME_hCYP2C19: NovaScreen (NVS) CYP450-related Enzyme Activity (ADME) Assay for human CYP2C19 (AID 2283113; active = hit-call score of the fitted dose curve at least 0.9, where 1 is the maximum;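 as to AC50: potency for inhibition seen as loss of fluorescent signal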)
Outline: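 Compounds first screened in duplicate at 10 uM, then confirmed in concentration series. Insect-cell-expressed human CYP2C19 turned over a fluorogenic substrate, and fluorescence was read after 1 h. Inhibition taken as signal loss relative to acetonitrile.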

[11] = biological target: human CYP1A2, CYP1A2 (gene 1544) (UniProt P05177); test: NVS_ADME_hCYP1A2: NovaScreen (NVS) CYP450-related Enzyme Activity (ADME) Assay for human CYP1A2 (AID 2283102; active = hit-call score of the fitted dose curve at least 0.9, where 1 is the maximum;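 also: potency for inhibition since loss of fluorescence marks reduced CYP1A2 activity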)
Outline: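 Enzyme activity of insect-cell-expressed human CYP1A2 measured by fluorescence 0.5 h after compound addition, relative to acetonitrile. Compounds first tested in duplicate at 10 uM, actives followed up in concentration series.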

[12] = biological target: human CYP2C9, CYP2C9 (gene 1559) (UniProt P11712); test: NVS_ADME_hCYP2C9: NovaScreen (NVS) CYP450-related Enzyme Activity (ADME) Assay for human CYP2C9 (AID 2283108; active = hit-call score of the fitted dose curve at least 0.9, where 1 is the maximum)
Outline: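 Cell-free assay of recombinant human CYP2C9 produced in Sf9 cells, with enzyme activity read by fluorescence intensity 0.75 h after compound addition. Loss of signal versus an acetonitrile negative control indicates inhibition. Primary screen used 10 uM in duplicate; actives were retested in concentration series.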

[13] = biological target: Cytochrome P450 3A4 (Homo sapiens) (UniProt P08684); test: NVS_ADME_hCYP3A4: NovaScreen (NVS) CYP450-related Enzyme Activity (ADME) Assay for human CYP3A4 (AID 2283110; active = hit-call score of the fitted dose curve at least 0.9, where 1 is the maximum)
Outline: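 Cell-free assay using insect-cell-expressed human CYP3A4 with a fluorogenic substrate; fluorescence intensity was read 0.33 hour after dosing. Loss of signal relative to acetonitrile vehicle indicated inhibition. Primary single-concentration screen at 10 uM, in duplicate, then concentration series.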

[14] = biological target: human CYP1A1, CYP1A1 (gene 1543) (UniProt P04798); test: NVS_ADME_hCYP1A1: NovaScreen (NVS) CYP450-related Enzyme Activity (ADME) Assay for human CYP1A1 (AID 2283100; active = hit-call score of the fitted dose curve at least 0.9, where 1 is the maximum)
Outline: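 Chemicals were first tested in duplicate at 10 uM, and those passing a 30% inhibition threshold were rerun as concentration series topping at 20 uM. Fluorescence read-out of recombinant enzyme turnover after 1 h, relative to acetonitrile.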

Measured: AC50

E-selectin (Homo sapiens), sequence (P16581 whole entry, looked up): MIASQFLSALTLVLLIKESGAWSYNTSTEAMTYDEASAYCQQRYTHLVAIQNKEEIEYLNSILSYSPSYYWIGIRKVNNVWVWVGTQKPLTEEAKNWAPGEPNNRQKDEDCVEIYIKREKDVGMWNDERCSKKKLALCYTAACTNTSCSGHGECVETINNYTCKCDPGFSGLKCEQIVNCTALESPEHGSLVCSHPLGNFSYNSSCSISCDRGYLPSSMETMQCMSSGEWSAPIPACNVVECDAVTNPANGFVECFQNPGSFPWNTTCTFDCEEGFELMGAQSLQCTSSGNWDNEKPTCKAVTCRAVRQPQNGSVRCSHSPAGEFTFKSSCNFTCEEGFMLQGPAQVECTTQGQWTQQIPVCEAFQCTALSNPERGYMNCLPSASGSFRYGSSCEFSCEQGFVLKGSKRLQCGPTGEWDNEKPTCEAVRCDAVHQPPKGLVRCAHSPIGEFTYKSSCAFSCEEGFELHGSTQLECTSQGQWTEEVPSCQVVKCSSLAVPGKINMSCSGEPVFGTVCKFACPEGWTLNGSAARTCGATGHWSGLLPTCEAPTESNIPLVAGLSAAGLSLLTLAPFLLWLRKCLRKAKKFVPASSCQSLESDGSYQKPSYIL
human CYP2B6, CYP2B6 (gene 1555), sequence (P20813 whole entry, looked up): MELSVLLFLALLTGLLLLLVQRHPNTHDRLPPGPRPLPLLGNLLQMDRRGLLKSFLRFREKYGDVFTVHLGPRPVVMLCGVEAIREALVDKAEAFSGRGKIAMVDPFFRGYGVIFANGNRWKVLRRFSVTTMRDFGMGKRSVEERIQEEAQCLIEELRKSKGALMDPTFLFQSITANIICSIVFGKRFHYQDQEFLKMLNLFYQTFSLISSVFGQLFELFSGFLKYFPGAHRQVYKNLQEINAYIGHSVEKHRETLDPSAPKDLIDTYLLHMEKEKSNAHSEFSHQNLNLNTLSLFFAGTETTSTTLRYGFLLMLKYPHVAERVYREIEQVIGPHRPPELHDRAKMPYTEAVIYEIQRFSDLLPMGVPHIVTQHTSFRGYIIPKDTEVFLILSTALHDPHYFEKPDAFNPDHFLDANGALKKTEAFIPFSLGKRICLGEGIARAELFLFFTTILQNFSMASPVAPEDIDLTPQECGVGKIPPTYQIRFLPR
human CYP1A1, CYP1A1 (gene 1543), sequence (P04798 whole entry, looked up): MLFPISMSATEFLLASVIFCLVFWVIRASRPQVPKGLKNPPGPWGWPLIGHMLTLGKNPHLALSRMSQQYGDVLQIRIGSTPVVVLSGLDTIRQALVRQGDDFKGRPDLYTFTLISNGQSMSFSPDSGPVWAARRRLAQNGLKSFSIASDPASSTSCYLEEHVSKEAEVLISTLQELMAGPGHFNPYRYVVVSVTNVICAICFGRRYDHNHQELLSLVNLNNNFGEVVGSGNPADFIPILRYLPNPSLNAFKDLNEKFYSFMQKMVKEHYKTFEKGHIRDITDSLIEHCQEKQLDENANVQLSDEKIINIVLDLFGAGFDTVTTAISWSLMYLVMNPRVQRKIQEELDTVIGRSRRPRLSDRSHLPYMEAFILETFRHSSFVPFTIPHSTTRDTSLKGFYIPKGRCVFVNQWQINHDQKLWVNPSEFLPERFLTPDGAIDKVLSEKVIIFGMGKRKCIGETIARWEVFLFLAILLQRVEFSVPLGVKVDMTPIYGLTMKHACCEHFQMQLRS
Cytochrome P450 3A4 (Homo sapiens), sequence (P08684 whole entry, looked up): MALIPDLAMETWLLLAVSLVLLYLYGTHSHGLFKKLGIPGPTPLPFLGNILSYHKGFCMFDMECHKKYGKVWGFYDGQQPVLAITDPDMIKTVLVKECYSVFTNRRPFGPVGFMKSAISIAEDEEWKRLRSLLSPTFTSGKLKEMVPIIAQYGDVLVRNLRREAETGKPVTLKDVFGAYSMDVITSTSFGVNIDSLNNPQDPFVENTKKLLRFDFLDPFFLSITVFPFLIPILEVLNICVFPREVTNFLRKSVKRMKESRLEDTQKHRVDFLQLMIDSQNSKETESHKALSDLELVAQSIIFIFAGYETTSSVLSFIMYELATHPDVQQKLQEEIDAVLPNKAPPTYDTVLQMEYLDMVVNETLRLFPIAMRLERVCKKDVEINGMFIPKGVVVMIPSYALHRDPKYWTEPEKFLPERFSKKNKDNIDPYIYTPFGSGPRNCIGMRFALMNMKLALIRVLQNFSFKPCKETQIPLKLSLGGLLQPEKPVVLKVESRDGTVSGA
human CYP2C9, CYP2C9 (gene 1559), sequence (P11712 whole entry, looked up): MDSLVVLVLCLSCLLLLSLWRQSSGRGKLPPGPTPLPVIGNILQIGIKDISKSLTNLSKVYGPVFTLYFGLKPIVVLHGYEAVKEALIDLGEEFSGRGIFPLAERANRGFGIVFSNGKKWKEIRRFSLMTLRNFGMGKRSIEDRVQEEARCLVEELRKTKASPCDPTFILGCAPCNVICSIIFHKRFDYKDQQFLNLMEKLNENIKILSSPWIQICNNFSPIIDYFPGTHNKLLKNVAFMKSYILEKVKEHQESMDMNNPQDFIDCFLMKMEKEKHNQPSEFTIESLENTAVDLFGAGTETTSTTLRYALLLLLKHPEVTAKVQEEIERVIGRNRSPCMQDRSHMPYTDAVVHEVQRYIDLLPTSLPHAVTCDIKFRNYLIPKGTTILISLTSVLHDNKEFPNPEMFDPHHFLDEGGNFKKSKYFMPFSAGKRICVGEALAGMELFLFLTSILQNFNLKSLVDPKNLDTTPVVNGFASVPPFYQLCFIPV
human CYP2A6, CYP2A6 (gene 1548), sequence (P11509 whole entry, looked up): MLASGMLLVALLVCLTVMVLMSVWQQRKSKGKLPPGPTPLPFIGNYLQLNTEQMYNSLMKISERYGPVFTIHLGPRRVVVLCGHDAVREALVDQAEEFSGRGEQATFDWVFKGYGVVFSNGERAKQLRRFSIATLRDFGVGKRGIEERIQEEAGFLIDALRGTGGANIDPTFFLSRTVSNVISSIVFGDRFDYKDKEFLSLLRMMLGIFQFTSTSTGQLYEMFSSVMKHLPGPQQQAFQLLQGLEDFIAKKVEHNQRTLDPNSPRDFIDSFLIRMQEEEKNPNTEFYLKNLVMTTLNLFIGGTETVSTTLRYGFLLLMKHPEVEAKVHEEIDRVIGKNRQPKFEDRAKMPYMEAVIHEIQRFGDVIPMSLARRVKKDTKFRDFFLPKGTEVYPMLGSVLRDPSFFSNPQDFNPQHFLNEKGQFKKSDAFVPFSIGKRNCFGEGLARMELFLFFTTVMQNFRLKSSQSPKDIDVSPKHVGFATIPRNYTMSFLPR
human CYP1A2, CYP1A2 (gene 1544), sequence (P05177 whole entry, looked up): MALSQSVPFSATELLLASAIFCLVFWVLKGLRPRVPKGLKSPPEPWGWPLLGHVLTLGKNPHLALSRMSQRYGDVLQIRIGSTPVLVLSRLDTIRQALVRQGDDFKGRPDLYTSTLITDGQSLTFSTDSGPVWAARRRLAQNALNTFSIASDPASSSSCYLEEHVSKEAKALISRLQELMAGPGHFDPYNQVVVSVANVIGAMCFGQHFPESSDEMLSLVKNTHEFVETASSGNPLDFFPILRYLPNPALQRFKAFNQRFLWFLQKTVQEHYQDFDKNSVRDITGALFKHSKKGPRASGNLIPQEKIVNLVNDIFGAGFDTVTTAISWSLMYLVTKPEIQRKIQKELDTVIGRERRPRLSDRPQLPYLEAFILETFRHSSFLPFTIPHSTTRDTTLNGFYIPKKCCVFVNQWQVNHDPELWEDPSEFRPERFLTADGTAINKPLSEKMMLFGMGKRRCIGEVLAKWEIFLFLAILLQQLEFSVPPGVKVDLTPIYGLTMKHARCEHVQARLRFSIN

Cc1ccc(N)cc1N
not listed: [9] | [10] | [11] | [12] | [13] | [14]
inactive: all other assays above

c1nc[nH]n1
inactive: CD69, CD69 (gene 969) | [1] | [2] | [3] | [4] | [5] | [6] | [7]

N#Cc1cc([N+](=O)[O-])ccc1N
inactive: CD69, CD69 (gene 969) | [1] | [2] | [3] | [4] | [5] | [6] | [7]

ClC1=C(Cl)C2(Cl)C3C(Cl)C(Cl)CC3C1(Cl)C2(Cl)Cl (stereo unspecified)
active: CD69, CD69 (gene 969) 27.5 µM | [1] 33.6 µM | [2] 32.3 µM | [3] 34.4 µM | [4] 13.8 µM | [5] 34.7 µM | [6] 7.61 µM | [7] 31.1 µM | [9] 5.2 µM | [10] 6.11 µM

O=C(O)C(F)(F)C(F)(F)C(=O)O
inactive: CD69, CD69 (gene 969) | [1] | [2] | [3] | [4] | [5] | [6] | [7]

CCOP(=S)(S)OCC
inactive: CD69, CD69 (gene 969) | [1] | [2] | [3] | [4] | [5] | [6] | [7]

CCN(CC)c1ccccc1
inactive: CD69, CD69 (gene 969) | [1] | [2] | [3] | [4] | [5] | [6] | [7]

CCOP(=S)(Oc1ccc([N+](=O)[O-])cc1)c1ccccc1 (stereo unspecified)
active: [6] 22.6 µM | [9] 4.41 µM | [11] 5.08 µM | [12] 5.15 µM | [13] 3.84 µM | [10] 0.198 µM
not listed: [8] | [14]
inactive: all other assays above

CCCCC(CC)COC(=O)c1c(Br)c(Br)c(Br)c(Br)c1C(=O)OCC(CC)CCCC (stereo unspecified)
inactive: CD69, CD69 (gene 969) | [1] | [2] | [3] | [4] | [5] | [6] | [7]

CCOP(=S)(OCC)SCSCC
active: [14] 4.19 µM | [10] 9.32 µM
not listed: [8] | [9] | [11] | [12] | [13]
inactive: all other assays above

O=C(O)C1C(C(=O)O)C2(Cl)C(Cl)=C(Cl)C1(Cl)C2(Cl)Cl (stereo unspecified)
not listed: [9] | [10] | [11] | [12] | [13] | [14]
inactive: all other assays above

CSC(C)(C)C=NO
not listed: [8] | [11]
inactive: all other assays above

COP(=O)(CCC(=O)NCO)OC
inactive: CD69, CD69 (gene 969) | [1] | [2] | [3] | [4] | [5] | [6] | [7]

OCC(F)(F)OC(F)(F)C(F)(F)OC(F)(F)CO
inactive: CD69, CD69 (gene 969) | [1] | [2] | [3] | [4] | [5] | [6] | [7]

O=C(O)C(Cl)Cl
inactive: CD69, CD69 (gene 969) | [1] | [2] | [3] | [4] | [5] | [6] | [7]

CC(Cl)(Cl)C(=O)O
inactive: CD69, CD69 (gene 969) | [1] | [2] | [3] | [4] | [5] | [6] | [7]

COC(=O)C(F)(F)C(F)(F)OC(F)(C(F)(F)F)C(F)(F)OC(F)=C(F)F (stereo unspecified)
inactive: CD69, CD69 (gene 969) | [1] | [2] | [3] | [4] | [5] | [6] | [7]

CC(O)C(F)(F)C(F)(F)F (stereo unspecified)
inactive: CD69, CD69 (gene 969) | [1] | [2] | [3] | [4] | [5] | [6] | [7]

OCC(F)(F)OC(F)(F)C(F)(F)OC(F)(F)C(F)(F)OC(F)(F)CO
inactive: CD69, CD69 (gene 969) | [1] | [3] | [4] | [5] | [6] | [7]
active: CD69, CD69 (gene 969) 12.9 µM | [1] 10.3 µM | [2] 38.3 µM and 42.9 µM | [5] 17.9 µM
